The text below walks through data of PubChem BioAssay.

In this experiment the test system is Human papillomavirus type 1a E7 protein (residues 1-88). Briefly: HPV1a E7 small-molecule binders, primary screen, biochemical, small-molecule microarray, residues 1-88, 635 nm (AID 1129). The settings on record: small-molecule microarray binding, fluorescence 635 nm; higher = more signal.
On to `CC(C)[C@@H](OCc1ccccc1)[C@H](C)C=NOC[C@@H](O)COCc1ccco1`, for which the composite z-score was -0.244.

As for `CC(C)(C)N1C(=O)[C@H]2[C@H]3[C@H](O)C=CC(=O)[C@@H]3CC[C@H]2C1=O`, the composite z-score came to 0.025. For `CCOC(=O)[C@H](CC(C)C)NC(=O)CCC1CC(OC(=O)NCc2cccc3ccccc23)CC2(CCCC(COC(=O)NCCOC)O2)O1` (stereo partly specified), the composite z-score is 1.19.

For `Cc1ccc(S(=O)(=O)n2c3ccccc3c3nnc(C(=O)c4ccccc4)nc32)cc1`, the composite z-score was -0.0414.

On to `CCN1C(=O)[C@H]2[C@H]3[C@H](O)[C@H](O)CC(=NOC[C@H]4O[C@H](c5ccccc5)C=C[C@@H]4Oc4ccc(OC)cc4)[C@@H]3CC[C@H]2C1=O`, for which the composite z-score is 0.829.

As for `Cc1cc2c(c(=O)o1)[C@@H](O)[C@H]1O[C@H]1C2=O`, the composite z-score was found to be 0.281. Then `C#CCCCON=C1C[C@@H](O)[C@@H](O)[C@@H]2[C@@H]3C(=O)N(c4cccc(Oc5ccccc5)c4)C(=O)[C@@H]3CC[C@H]12`, with -0.936; and `CC(CCN1CCc2nc(-c3ccccc3)c(-c3ccccc3)cc2C1)=NOC[C@@H](O)[C@H]1O[C@@H]2OC(C)(C)O[C@@H]2[C@H]1O`, with 0.94.

The compound `CC(CCN1CCc2nc(-c3ccccc3)c(-c3ccccc3)cc2C1)=NOC[C@@H](O)COCc1ccco1` yielded a composite z-score of 0.697. To `CSCC[C@@H]1NC(=O)CC=C[C@@H](C)COC(=O)[C@@H](C)COC1=O` belongs -1.81; to `CC(=O)Nc1ccc([C@@H]2N[C@H](C(=O)O)CC[C@H]2C)cc1`, 0.557.

Compound `C#CCCCON=C1[C@H]2CCn3c(=O)n(-c4ccccc4)c(=O)n3[C@H]2[C@H](O)[C@@H]2O[C@H]12` yielded a composite z-score of 0.875. In turn, `COC(=O)[C@@H]1CC[C@H](C)[C@@H](c2ccc(C)cc2)N1C(=O)c1ccc(C=NOC[C@@H](C)[C@H](OCc2ccccc2)C(C)C)cc1` returned a composite z-score of 0.673. Then `CCOC(=O)[C@H](Cc1ccccc1)NC(=O)CCC1CC(OC(=O)NCc2cccc3ccccc23)CC2(CCCC(COC(=O)NCCC(C)C)O2)O1` (stereo partly specified), with -0.431; and `C=CC[C@@H]1C=C[C@H](ON=C2[C@H]3CCn4c(=O)n(-c5ccccc5)c(=O)n4[C@H]3[C@H](O)[C@@H]3O[C@H]23)[C@@H](CO)O1`, with -0.542; and `CCOC(=O)[C@H](CC(C)C)NC(=O)CCC1CC(OC(=O)NCc2cccc3ccccc23)CC2(CCCC(COC(=O)NCCOc3ccccc3)O2)O1` (stereo partly specified), with 1.15. Then `C[C@@H](c1ccccc1)N1C(=O)[C@H]2[C@H]3[C@H](O)[C@H](O)CC(=NOCc4ccccc4)[C@H]3CC[C@H]2C1=O`, with 1.17; and `CCCNC(=O)OC[C@H]1O[C@H](CCON=C(C)CCN2CCc3nc(CC)c(CC)cc3C2)C=C[C@@H]1Oc1ccc(OC)cc1`, with -0.476. As for `CCCNC(=O)OC[C@H]1O[C@H](CCON=C(C)C)C=C[C@@H]1Oc1ccc(OC)cc1`, the composite z-score is -0.124. For the compound `CC(=O)O[C@H]1C2=CO[C@H](C)[C@H]3[C@H]4C5=C([C@H](O)[C@H]6O[C@H]6C5=O)[C@H](OC4C)[C@@]23C(=O)[C@@H]2O[C@@H]21` (stereo partly specified), the composite z-score is 0.121. For the compound `C=CC[C@@H]1C=C[C@H](ON=C[C@@H](C)[C@H](OCc2ccccc2)C(C)C)[C@@H](CO)O1`, the composite z-score was -0.324. For the compound `COC(=O)CC=C[C@@H](C)[C@@H](C=NOC(C)CN1CCCc2nc(C)c(C)cc21)OC` (stereo partly specified), the composite z-score came out at 0.464. For the compound `CC(CCN1CCCCc2nc(C)c(C)cc21)=NOC[C@@H](C)[C@H](OCc1ccccc1)C(C)C`, the composite z-score was -0.824. To `CON=C(C)CCC(=O)OC[C@H]1O[C@H](c2ccccc2)C=C[C@@H]1Oc1ccc(OC)cc1` belongs -0.623; to `CON=CC[C@@H]1C=C[C@H](OC(C)=O)[C@@H](COC(C)=O)O1`, -0.534; to `Cn1c(=O)n2n(c1=O)[C@H]1[C@H](O)[C@@H]3O[C@@H]3C(=O)[C@H]1CC2`, 0.827.

Regarding `COc1ccc(COC(=O)NN=C2C[C@@H](O)[C@@H](O)[C@@H]3[C@@H]4C(=O)N(Cc5ccccc5)C(=O)[C@@H]4CC[C@H]23)cc1`, the composite z-score was -0.111. Then `C#CCCCON=C1C[C@@H](O)[C@@H](O)[C@@H]2[C@@H]3C(=O)N(C(C)(C)C)C(=O)[C@@H]3CC[C@@H]12`, with -0.175. To `C[C@@H](c1ccccc1)N1C(=O)[C@H]2[C@H]3[C@H](O)[C@H](O)CC(=NO[C@@H]4O[C@H](CO)[C@@H](O)[C@H](O)[C@H]4O)[C@H]3CC[C@H]2C1=O` belongs 0.76; to `CCOC(=O)CCN1C(=O)[C@H]2[C@H]3[C@H](O)[C@H](O)CC(=NOCc4ccccc4)[C@H]3CC[C@H]2C1=O`, -0.469; to `CO[C@H]1COC(=O)[C@@H](C)COC(=O)[C@H](COCc2ccccc2)NC(=O)CC=C[C@H]1C`, -1.02. Consider `COc1cccc([C@H]2Oc3ccc(OC)cc3C(=NO[C@@H]3O[C@H](COC(C)=O)[C@@H](OC(C)=O)[C@H](OC(C)=O)[C@H]3OC(C)=O)[C@@H]2O)c1`, for which the composite z-score is 0.23. Regarding `CCOC(=O)[C@H](CC(C)C)NC(=O)CCC1CC(OC(=O)NCc2ccc3c(c2)OCO3)CC2(CCCC(COC(=O)NCc3cccc(C(F)(F)F)c3)O2)O1` (stereo partly specified), the composite z-score is 0.218. To `CCN1C(=O)[C@H]2[C@H]3[C@H](O)[C@H](O)CC(=NOCC(C)C)[C@@H]3CC[C@H]2C1=O` belongs 1.04; to `COC(=O)[C@H](C)NC(=O)CCC1CC(OC(=O)NCCc2ccc(F)cc2)CC2(CCCC(COC(=O)NCCC(C)C)O2)O1` (stereo partly specified), 0.168.

For `C=CC[C@@H]1C=C[C@H](ON=C(C)CCN2CCc3nc(-c4ccccc4)c(-c4ccccc4)cc3C2)[C@@H](CO)O1`, the composite z-score was 0.876.
